This is one part of a sample in which hits are shown more often than they occur.
Tg IFNy HTS – T. gondii growth inhibition with IFN-gamma, primary screen, cell-based; Toxoplasma gondii growth in IFN-gamma-treated host cells; stronger effect = lower value; activity change, negative = inhibition, % (no concentration beside the values); 3.8% of 69,000 active; AID 1259416, 2018; in the data active means activity change below about -70%, passing the limit was not always enough;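 further: host cells are HeLa cells infected with Toxoplasma gondii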
Hits are given with their value; - = inactive.

SMILES	Tg IFNy HTS
CCOc1ccccc1CN(CC)Cc1cc(=O)n2c3c(cccc13)CCC2	-
Cc1ccc(-c2cc(C(=O)Nc3ccc(N4CCCS4(=O)=O)cc3)no2)cc1	-
Cc1nccn1Cc1cccc(C(=O)Nc2ccc(-n3ccnc3C(C)C)cc2)c1	-
Cc1ccc(-c2nc(Cn3nnc(C(=O)NCCCc4ccccc4)c3C)c(C)o2)cc1	-
CC1CCN(S(=O)(=O)c2ccc3c(c2)CCC(=O)N3CC(=O)N(Cc2ccccc2)C(C)C)CC1	-81
Cn1cc(-c2ccc(C(=O)N3CCCC(c4ccccc4)CC3)cn2)cn1 (centres undefined)	-
CCCC(=O)N1CCc2c([nH]c3ccccc23)C1c1ccc(OC)cc1 (centres undefined)	-
O=C(CC1COCCN1)NCCCn1ccnc1 (centres undefined)	-
CC1CCN(S(=O)(=O)c2ccc3c(c2)CCC(=O)N3CC(=O)NCc2ccccc2)CC1	-
COc1ccc(S(=O)(=O)Nc2ccc3c(c2)C(=O)N([C@H](C)CO)C[C@H](C)[C@H](CN(C)Cc2ccc(C(F)(F)F)cc2)OCCCC[C@@H](C)O3)cc1	-
O=c1[nH]c2cc(Cl)c(Cl)c([N+](=O)[O-])c2[nH]c1=O	-
C=CCOCC1c2nnn(CC3CC3)c2CCN1Cc1cnn(C)c1 (centres undefined)	-
N#C/C(=C/c1ccc(O)c(O)c1)C(=O)NCc1ccccc1	-
CCOCC(=O)N1CCn2c(COc3cccnc3)cnc2C1C (centres undefined)	-
O=c1[nH]c(SCc2c(Cl)cccc2Cl)nc2ccnn12	-
CC(C)Nc1n[nH]c2nc(C3CCCN3C(=O)c3ccc(OCCN(C)C)cc3)ccc12 (centres undefined)	-
COc1ccc(-c2nc(CN(c3ccc(OC)cc3)S(=O)(=O)c3cccs3)c(C)o2)cc1	-
COCC12CCCOC1CCN(C(=O)C1=CCCC1)C2 (centres undefined)	-80.5
CCN1c2cc(C)ccc2-n2cccc2C12CCN(S(=O)(=O)c1ccc(OC)c(Cl)c1)CC2	-100
COc1ccc(C2(Cn3ccnc3-c3cccnc3)CCCC2)cc1	-
O=C(Nc1ccccc1Cl)c1nc(Nc2ccccc2)c2ccccc2n1	-
COc1ccc(-c2cnc3c(-c4cccc5ncccc45)cnn3c2)cc1	-
CCCc1cc(CNC(=O)Cc2coc3cc(C)c(C)cc23)on1	-
CCOc1ccc(NC(=O)Cn2c(=O)cc(-c3nc(C(C)C)no3)c3ccccc32)cc1	-
Cn1nc(-c2ccccc2)cc1NC(=O)C1COc2ccccc2O1 (centres undefined)	-
SMILES	Tg IFNy HTS
COc1cccc(NC(=S)N2CCC(NC(=O)NC34CC5CC(CC(C5)C3)C4)CC2)c1	-
COc1ccc(C(=O)NCCc2sc(-c3ccc(Cl)cc3)nc2C)cc1	-76.3
O=C(NCCN1CCCC1)c1nc(Nc2ccc(F)cc2)c2ccccc2n1	-
CN(C(=O)CCn1cnc2ccccc2c1=O)c1nnc(SCc2ccccc2)s1	-
COc1ccc(S(=O)(=O)N2CCC[C@@H]2C(=O)NCCc2csc(C)n2)cc1	-
NC1(C(=O)NCC2CCN(Cc3nc4ccccc4[nH]3)CC2)CC1	-
CS(=O)(=O)c1snnc1C1CCN(Cc2ccnn2C2CCCCO2)CC1 (centres undefined)	-
Cc1ccc(C(=O)Nc2ccc(-c3nc(Cn4nc(C)cc4C)c(C)o3)cc2)c(C)c1	-
CC(C)(C)c1cc(-c2cc(C(C)(C)C)c(O)c(C(C)(C)C)c2)cc(C(C)(C)C)c1O	-
COc1ccc(OC)c(CNC(=O)c2nc(Nc3cccc(C)c3)c3ccccc3n2)c1	-74
O=C(c1ccccc1)n1ccc(-c2cccs2)n1	-
CCOc1ccc(S(=O)(=O)N2CCC(c3nc(C(=O)N4CCCC4)c(C)o3)CC2)cc1	-
Cc1cccc(-c2nnc(-c3nc(NC(C)c4ccccc4)c4ccccc4n3)o2)c1 (centres undefined)	-94
c1ccc(-c2cc3ncnc(NCc4ccc5c(c4)OCO5)c3s2)cc1	-105
CC(C)c1csc(NC(=O)CC2NC(=O)N(c3ccccc3)C2=O)n1 (centres undefined)	-
CCOc1ccc(OCC)c(S(=O)(=O)Oc2cccc3ccc(C)nc23)c1	-93.5
c1ccc(-n2cc(CN3CCN(c4ncnc5ccccc45)CC3)cn2)cc1	-
O=C(NCCc1csc(-c2ccccc2)n1)[C@H]1CCCN1C(=O)c1ccco1	-
CCN1c2ccccc2-n2cccc2C12CCN(C(=O)Nc1ccccc1C)CC2	-82.2
Cc1c(C(=O)CN2C(=O)COc3ccccc32)c2ccccc2n1C	-
c1ccc2c(c1)OCC(c1csc3ncnc(N4CCCCC4)c13)O2 (centres undefined)	-90
O=C(NC1CCC1)[C@H]1C[C@H]2CN(Cc3ccccc3)C[C@H]1O2	-
Cc1ccc2c(Cl)cc(Cl)c(O)c2n1	-81.5
Cn1nc(CN2CCCCC2)c2c1CN(C(=O)c1cccc(C#N)c1)C2	-
COc1cc(C)c(C)cc1S(=O)(=O)NCCc1nc(C)ncc1C(=O)N1CCOCC1	-
SMILES	Tg IFNy HTS
CC(C)c1csc(NC(=O)Cn2cc(C(=O)Nc3ccc(F)cc3)ccc2=O)n1	-
CCSc1nc2c(c(=O)n1C)C1(CCCCC1)Cc1ccccc1-2	-73.3
O=C(Cn1c(=O)cc(C(=O)N2CCCC2)c2ccccc21)Nc1ccc2c(c1)OCO2	-
COc1cccc2c1C(=O)c1c(O)c3c(c(O)c1C2=O)C[C@@](O)(C(=O)CO)C[C@@H]3O[C@H]1C[C@H](N)[C@@H](O)[C@H](C)O1	-83.9
COc1cncc(-c2cccc(CN3CCOCC3)c2)c1	-
Cc1cc2c(C)nc(N3CCC(N4CCCN(C(=O)c5ccco5)CC4)CC3)nc2cc1F	-
CN1CCC2(CCN(C(=O)c3cc(C(F)(F)F)[nH]n3)CC2)C1	-
Cc1cc(C)n(Cc2nc(-c3ccc(NC(=O)c4ccc(F)c(Cl)c4)cc3)oc2C)n1	-
O=S(=O)(Nc1ccc(C2=NCCO2)cc1)c1ccc(Cl)cc1	-
CS(=O)(=O)N1CCC2(CC1)CC(OCc1cccnc1)CO2 (centres undefined)	-
CCOc1cccc(C2c3[nH]c4ccccc4c3CCN2C(=O)CCc2ccccc2)c1 (centres undefined)	-
CN=C1Sc2nc3c(cc2CN1C1CCCCC1)c(C(C)(C)C)nn3-c1ccccc1	-85
O=C(Cn1ncc2c(N3CCCCC3)ncnc21)NCc1ccccc1	-92
O=C(CN1CCCC1Cn1cccn1)Nc1nc2c(s1)CCCC2 (centres undefined)	-77.7
CCN1C(=O)CCc2cc(NS(=O)(=O)c3ccc(C)c(F)c3)ccc21	-72
O=C(Nc1cc(Cl)c(-n2cccc2)cc1Cl)c1ccc(Cl)cc1	-
Cc1ccc(-c2nnc(-c3nc(NCc4ccco4)c4ccccc4n3)o2)cc1	-
Fc1cccc(-c2nccn2Cc2noc(Cc3ccccc3)n2)c1	-
CN(CCOc1ccccc1)C(=O)c1ccc(CC2CCCNC2)cc1 (centres undefined)	-
O=C(O)c1ccc(Cn2cncn2)cc1	-
O=C(Cc1cccc(F)c1)Nc1ccc2c(c1)CCC(=O)N2	-
Cc1ccc(C(=O)NCCc2csc(-c3ccccc3)n2)cc1	-
CCOC(=O)c1ccc(NC(=O)N2CCC3(CC2)c2cccn2-c2ccc(C)cc2N3CC)cc1	-

Screening results: PubChem, Broad Institute
